The source of these data is PubChem BioAssay (NCI).

Holding throughout (assay): NCI-60 one-dose screen, 48 h (100 = growth as untreated, 0 = no growth, -100 = all killed)
Holding throughout (details): 10 µM unless noted

In assay [1] the test system is HCT-15 colon.
Assay [2] relates to HT29 colon.
In assay [3] the test system is SNB-75 CNS.
Assay [4] has as its system U251 CNS.
In assay [5] the test system is PC-3 prostate.
Assay [6] relates to SK-MEL-5 melanoma.
In assay [7] the test system is UACC-62 melanoma.
For assay [8], the system named is LOX IMVI melanoma.
Assay [9] relates to SK-MEL-28 melanoma.

Compounds without any hit were thinned out: in the full panel of roughly 83,000, 20% have a hit.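 Step 1: grow cells in 96-well plates. Step 2: add test compound at a single concentration. Step 3: incubate 48 h. Step 4: record percent growth.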 A number with no mark means an inactive call. Active and inactive are the calls of the source. How the source made its calls: active means growth percent below 10; inactive means the rest.

With `CNC(=O)c1cc(Oc2ccc3nc(NC(=O)Nc4ccc(CN5CCOCC5)c(C(F)(F)F)c4)sc3c2)ccn1`, the growth in assay [1] was 24.5%; in [2], 45.3%; in [3] it was 59.4%; in [4] it was 22.2%; in [5] it was 8.35% (active); in [6], -55.4% (active). In addition, the growth in [7] was 0.564% (active); in assay [8] it was 16.7%; in [9] it was 25.1%.

As for `CCCCCCCCCc1cc(CN2CCCCC2)c(O)c(CN2CCCCC2)c1`, the growth in [1] is 52.3%; in assay [2], 40.5%; in assay [3], 60.6%; in assay [4] it was 45.1%; in assay [5] it was 53.7%; in [6], 40%. Further, the growth in assay [7] is 72.9%; in assay [8] it was 48.6%; in [9] it was 74%.

On to `CC1CN(C(C)C)C(=S)N(c2ccccc2)C1=O` (stereo not drawn), for which the growth in assay [1] was 104%; in assay [2] it was 104%; in assay [3] it was 119%; in assay [4] it was 99.9%; in [5], 105%; in assay [6] it was 98.1%. For the same compound, the growth is 94.4% in assay [7], 93.4% in assay [8] and 122% in assay [9].

Regarding `CN1CCN(Cc2ccc(NC(=O)c3[nH]ncc3Nc3ncnc4sccc34)cc2)CC1`, the growth in assay [1] was 7.97% (active); in [2], 17%; in assay [3] it was -32.5% (active); in [4], 16.4%; in [5] it was 6.12% (active); in assay [6], -5.05% (active). For the same compound, the growth in assay [7] was 8.83% (active); in [8], -1.47% (active); in assay [9], 17.8%.

Regarding `c1ccc2c(Nc3cccc4ccccc34)cccc2c1`, the growth in assay [1] was 35.1%; in assay [2], 15.8%; in assay [3], 20.8%; in assay [4] it was 32.1%; in assay [5] it was 65.2%; in assay [6] it was 71%. Also, the growth in assay [7] is 23.7%; in [8] it was 52.6%; in assay [9], 61.5%.

On to `CN1/C(=C\C=C\C2=[N+](C)c3ccccc3C2(C)C)C(C)(C)c2ccccc21`, for which the growth in assay [1] is 8.08% (active); in assay [2], -33.9% (active); in assay [3], -5.88% (active); in [4], 9.16% (active); in [5], 2.66% (active); in [6], -98.5% (active). Also, the figures for the growth in assay [7], in [8] and in assay [9] were -77.3% (active), 0.458% (active) and -25.4% (active), respectively.

For the compound `CC(=O)OC1Oc2cc(C)c(C)cc2-c2oc(=O)c(-c3cc4ccc(N(C)C)cc4oc3=O)cc21` (stereo not drawn), the growth is 100% in [1]; 100% in assay [2]; 69% in [3]; 115% in [4]; 61.9% in [5]; 49.8% in [6]. The growth in assay [7] is 61.6%; in assay [8], 101%; in [9], 115%.

`CN1CCN(Cc2ccc(NC(=O)c3[nH]ncc3Nc3ncnc4c3CCC4)cc2)CC1`: the growth was 13.7% in assay [1]; 9.71% (active) in assay [2]; -22.6% (active) in [3]; 15.4% in assay [4]; 9.21% (active) in assay [5]; 9.53% (active) in [6]. Moreover, the growth in [7] is 9.97% (active); in assay [8] it was 7.49% (active); in assay [9] it was 5.62% (active).

`C=CC[N+]1(CC)CCN=C1CCCCCCCCCCCCCCCCC` (stereo not drawn): the growth is -88.6% (active) in [1]; -100% (active) in assay [2]; -92.1% (active) in assay [3]; -100% (active) in [4]; -68.6% (active) in assay [5]; -100% (active) in assay [6]. The figures for the growth in assay [7], in [8] and in [9] were -86.1% (active), -96.3% (active) and -76.1% (active), respectively.

With `CSc1[nH]c2ncnc(N)c2c1C#N`, the growth was 99% in assay [1]; 97.9% in [2]; 82.5% in assay [3]; 107% in [4]; 110% in [5]; 99.9% in [6]. The growth is 85.9% in assay [7], 109% in assay [8] and 120% in [9].

As to `O=C1C[C@H](Sc2nc(-c3ccc(F)cc3)cc(C(F)(F)F)n2)[C@H]2CO[C@@H]1O2`, the growth was 63.1% in [1]; 75.5% in [2]; 98.3% in assay [3]; 98.9% in assay [4]; 96.2% in assay [5]; 97.5% in [6]. Besides, the results for the growth in [7], in [8] and in [9] were 98.2%, 34.8% and 105%, respectively.

Consider `CN(C)c1ccc(/C=C(\C#N)c2nc3ccccc3s2)cc1`, for which the growth is 106% in assay [1]; 100% in assay [2]; 89.4% in [3]; 106% in assay [4]; 105% in assay [5]; 98.4% in [6]. For the same compound, the growth in assay [7] was 101%; in assay [8], 113%; in assay [9] it was 119%.

In the case of `COC1=CC(=O)C(OC)=C(OC)C1=O`, the growth in [1] was 102%; in [2], 107%; in assay [3], 90.1%; in assay [4], 100%; in assay [5], 98.1%; in assay [6], 97.5%. In addition, the growth in [7] was 87.5%; in [9], 98.6%.

On to `C(=N\Nc1nnn(Cc2ccccc2)n1)/c1ccccc1`, for which the growth was 23.1% in assay [1]; 20.1% in assay [2]; 75% in assay [3]; 31.7% in assay [4]; 51.9% in [5]; 32% in [6]. In addition, the growth in assay [7] is 41.5%; in assay [8], 48.8%; in assay [9], 45.4%.

Consider `C=CC[N+]1(CCO)CCN=C1CCCCCCCCCCCCC` (stereo not drawn), for which the growth was -74.5% (active) in assay [1]; -92.2% (active) in assay [2]; -78.3% (active) in assay [3]; -87.8% (active) in [4]; -29.9% (active) in assay [5]; -95% (active) in [6]. The growth in assay [7] was -96.5% (active); in assay [9] it was -69.5% (active).
